# Experimental data published in PubChem BioAssay (NCATS).
# Values joined by “and” are separate entries in the source; they are usually repeats but may differ in a detail not shown here. Equal entries are not always repeated. Results filed as inconclusive are left out. Active and inactive are the calls of the source. Calls come from the whole dose curve; as a rule, active = well fitted curve in the direction sought with a large enough effect; inconclusive = small, poorly fitted or top-dose-only effect, or another doubt; inactive = no such curve, though single readings can be large; an effect the other way counts as inactive or inconclusive.
# What was measured:
# [1] = qHTS assay for measurement of the activity of small molecule inhibitors on Zika virus induced Caspase-3 activity in human iPSC derived neural progenitor cells (hNPCs) (AID 1224857); note: nearly all actives have a fitted effect of over 65% in size; note: potency is the fitted concentration of half-maximal effect
# How it was run: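 Zika virus (2 FFU/cell) infection of human iPSC-derived NPCs, 6 h, following 1 h compound preincubation. Read-out: Caspase-Glo 3/7 luminescence.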
# [2] = qHTS assay for measurement of the activity of small molecule inhibitors on Zika virus induced Caspase-3 activity in human astrocytoma cells (AID 1224859)
# How it was run: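 Caspase activation in ZIKV-infected SNB-19 cells (2 FFU/cell, 6 h) measured by Caspase-Glo 3/7 luminescence after 30 min RT; compound pre-incubated 1 h; normalised to uninfected and infected controls.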
# [3] = qHTS Screen of the MIPE 4.0 Collection Against Ewings Sarcoma (RDES) (AID 1259252); note: nearly all actives have a fitted effect of over 35% in size; note: potency is the fitted concentration of half-maximal effect
# How it was run: (§1)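 Dose series incubated 48 h with cells in RPMI plus 5% FBS, glutamine and penicillin/streptomycin; cell viability then quantified via CellTiter-Glo.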
# [4] = qHTS Screen of the MIPE 4.0 Collection Against Ewings Sarcoma (TC71) (AID 1259253); note: nearly all actives have a fitted effect of over 40% in size; note: potency is the fitted concentration of half-maximal effect
# How it was run: as §1
# [5] = qHTS Screen of the MIPE 4.0 Collection Against Ewings Sarcoma (EW8) (AID 1259255); note: nearly all actives have a fitted effect of over 35% in size; note: potency is the fitted concentration of half-maximal effect
# How it was run: as §1
# [6] = qHTS Screen of the MIPE 4.0 Collection Against Ewings Sarcoma (TC32) (AID 1259256); note: nearly all actives have a fitted effect of over 45% in size; note: potency is the fitted concentration of half-maximal effect
# How it was run: as §1
# [7] = Identifying Small Molecule Inhibitors of Pancreatic Cancer Stem Cells (A2780, Spheroid) (AID 1259357); conditions: Potency: A2780 spheroid viability; note: potency is the fitted concentration of half-maximal effect;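 note: spheroids pre-formed over 14 days in stem cell medium on hydrogel; compound exposure lasted 48 h before the ATP luminescence read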
# How it was run: (§2)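 Viability is scored by CellTiter-Glo luminescence 48 h after dosing, expressed as percent activity against vehicle and no-cell references. Spheroid formats rely on cells cultured 14 days in stem cell media beforehand.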
# [8] = P-glycoprotein substrates identified in KB-3-1 adenocarcinoma cell line, qHTS therapeutic library screen (AID 1346986); note: nearly all actives have a fitted effect of over 60% in size;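 note: potency is the fitted concentration of half-maximal effect; potency is for cytotoxicity meaning loss of cell viability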
# How it was run: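 Viability by CellTiter-Glo after 72 h compound exposure at 37 degree C, 5% CO2. Cytotoxic call: curve class -1.1 to -2.4, maximum response >50%, AC50 < 10 uM, compared across KB-3-1 and P-gp-overexpressing KB-8-5-11.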
# [9] = P-glycoprotein substrates identified in KB-8-5-11 adenocarcinoma cell line, qHTS therapeutic library screen (AID 1346987); note: nearly all actives have a fitted effect of over 65% in size; note: potency is the fitted concentration of half-maximal effect
# How it was run: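 In this qHTS, P-gp-rich KB-8-5-11 cells received library compounds across a concentration range. Viability was quantified by luminescence after 72 h at 37 degree C.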
# [10] = NS1 protein of Zika virus - qHTS assay to identify small molecule inhibitors in human HEK 293 cells (AID 1347053); note: nearly all actives have a fitted effect of over 55% in size; note: potency is the fitted concentration of half-maximal effect
# How it was run: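 Compound-treated (1 h pre-infection) HEK 293 cells infected with ZIKV MR766, MOI = 0.5; after 24 h at 37 C, NS1 read by TR-FRET; data normalized to uninfected and infected controls.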
# [11] = qHTS assay to identify small molecule inhibitors of chordoma cells - UCH-2 (AID 1259356); note: series mostly up to about 46 µM
# [12] = Identifying Small Molecule Inhibitors of Pancreatic Cancer Stem Cells (SN12C, Spheroid) (AID 1259360); conditions: Potency: SN12C spheroid viability; note: potency is the fitted concentration of half-maximal effect
# How it was run: as §2
# [13] = Identifying Small Molecule Inhibitors of Pancreatic Cancer Stem Cells (A278, Adherent) (AID 1259361);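 note: viability read after 48 h compound exposure; nearly all actives have a fitted effect of over 35% in size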
# How it was run: (§3)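 Endpoint: ATP-based luminescence, 48 h drug exposure. Bortezomib at 9.2 uM final as full-kill control; DMSO vehicle as negative control; activity normalized between vehicle and cell-free wells.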
# [14] = Identifying Small Molecule Inhibitors of Pancreatic Cancer Stem Cells (SN12C, Adherent) (AID 1259358);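 note: potency is the fitted concentration of half-maximal effect; cell survival measured after 48 h of compound exposure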
# How it was run: as §3
# [15] = Identifying Small Molecule Inhibitors of Pancreatic Cancer Stem Cells (Panc1, Spheroid) (AID 1259359);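 note: potency is the fitted concentration of half-maximal effect; compound exposure lasted 48 h before reading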
# How it was run: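 After a 4 h attachment period, compounds were pinned into wells and cultures held 48 h under standard incubator conditions. Viability was then measured as CellTiter-Glo luminescence following 10 min at room temperature.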
# [16] = Identifying Small Molecule Inhibitors of Pancreatic Cancer Stem Cells (Panc1, Adherent) (AID 1259362); conditions: Potency: viability; note: potency is the fitted concentration of half-maximal effect
# How it was run: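 Adherent (2D) versus sphere (3D) formats; spheres generated 14 d in SCM beforehand. Compound transferred by pin tool after 4 h, 48 h incubation, CellTiter-Glo endpoint.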
Compound,Potency [1],Potency [2],Potency [3],Potency [4],Potency [5],Potency [6],Potency [7],Potency [8],Potency [9],Potency [10],outcome [11],Potency [12],IC50 (viability decrease) [13],Potency [14],Potency [15],Potency [16]
Cc1cc(Nc2cc(NC(=O)c3c(Cl)cccc3Cl)ccn2)nc(N)n1,inactive,inactive,332 nM (active),148 nM (active),187 nM (active),264 nM (active),20900 nM (active),326 nM (active),935 nM (active) and 1.16 µM (active),2350 nM (active),,,,,,
CN[C@H]1CCc2cc(OC)c(OC)c(OC)c2-c2ccc(OC)c(=O)cc21,inactive,inactive,2.1 nM (active),3.3 nM (active),1.9 nM (active),inactive,,,18.7 nM (active) and 1.16 µM (active),8.3 nM (active),inactive,,,,,
CN(c1ncccc1CNc1nc(Nc2ccc3c(c2)CC(=O)N3)ncc1C(F)(F)F)S(C)(=O)=O,inactive,inactive,11800 nM (active),5900 nM (active),8330 nM (active),10500 nM (active),5260 nM (active),5170 nM (active),,11800 nM (active),,20900 nM (active),2960 nM (active),,,
CN1CC[C@@H](c2c(O)cc(O)c3c(=O)cc(-c4ccccc4Cl)oc23)[C@@H](O)C1,inactive,inactive,148 nM (active),74.3 nM (active),118 nM (active),148 nM (active),74.3 nM (active),,209 nM (active),833 nM (active),,118 nM (active),37.2 nM (active),187 nM (active),132 nM (active),
CC1=C(CO)C(=O)O[C@@H]([C@@H](C)[C@H]2CC[C@H]3[C@@H]4C[C@H]5O[C@]56[C@@H](O)C=CC(=O)[C@]6(C)[C@@H]4CC[C@]23C)C1,9350 nM (active),inactive,526 nM (active),526 nM (active),264 nM (active),209 nM (active),935 nM (active),,1180 nM (active),1480 nM (active),,1660 nM (active),662 nM (active),5260 nM (active),1050 nM (active),
Nc1nc(Nc2ccc(S(N)(=O)=O)cc2)nn1C(=O)c1c(F)cccc1F,inactive,inactive,8330 nM (active),5260 nM (active),8330 nM (active),7430 nM (active),4180 nM (active),,10.5 µM (active) and 7.31 µM (active),18700 nM (active),,,2640 nM (active),,,
CC[C@@H]1C(=O)N(C)c2cnc(Nc3ccc(C(=O)NC4CCC(N5CCN(CC6CC6)CC5)CC4)cc3OC)nc2N1C(C)C (stereo partly drawn),inactive,inactive,105 nM (active),118 nM (active),74.3 nM (active),66.2 nM (active),inactive,,372 nM (active) and 326 nM (active) and 231 nM (active),105 nM (active),,,20.9 nM (active),1320 nM (active),9.3 nM (active),10.5 nM (active)
O=c1[nH]c(=O)n(C2CCCO2)cc1F (stereo not drawn),inactive,inactive,inactive,inactive,inactive,inactive,,inactive,inactive,inactive,inactive,,,,,
COc1cccc2nc(-c3cccs3)nc(NN3C(=O)C=C(C)C3=O)c12,inactive,inactive,2960 nM (active),743 nM (active),469 nM (active),1870 nM (active),662 nM (active),,469 nM (active) and 1.64 µM (active),3720 nM (active),,20900 nM (active),469 nM (active),,,
Nc1cc(C(F)(F)F)c(-c2cc(N3CCOCC3)nc(N3CCOCC3)n2)cn1,inactive,inactive,372 nM (active),1050 nM (active),590 nM (active),264 nM (active),1480 nM (active),,469 nM (active) and 1.16 µM (active),,,,662 nM (active),,833 nM (active),1870 nM (active)
CC1(C)O[C@@H]2C[C@@H]3[C@H]4C[C@@H](F)C5=CC(=O)C=C[C@]5(C)[C@@]4(F)[C@@H](O)C[C@]3(C)[C@]2(C(=O)CO)O1,inactive,inactive,inactive,inactive,inactive,inactive,,inactive,inactive,inactive,inactive,,,,,
Cc1ccc(C(=O)Nc2ccc(CN3CCN(C)CC3)c(C(F)(F)F)c2)cc1C#Cc1cnc2cccnn12,inactive,inactive,5260 nM (active),4690 nM (active),5900 nM (active),5900 nM (active),14800 nM (active),,2.09 µM (active) and 3.66 µM (active),11800 nM (active),,23500 nM (active),5260 nM (active),16600 nM (active),,
